Consider 45 sequences from PMC7819943, “Rice protein-binding microarrays: a tool to detect cis-acting elements near promoter regions in rice”.

The full ranking holds about 68,000 sequences; the median of “fluorescence intensity (a.u.)” is about 9,100, and the highest 2% start at about 16,000. For the sample, the highest values were picked, then their nearest neighbours and some sequences at random.

OsWRKY34, sequence (Q0JBA9 entry or part of it): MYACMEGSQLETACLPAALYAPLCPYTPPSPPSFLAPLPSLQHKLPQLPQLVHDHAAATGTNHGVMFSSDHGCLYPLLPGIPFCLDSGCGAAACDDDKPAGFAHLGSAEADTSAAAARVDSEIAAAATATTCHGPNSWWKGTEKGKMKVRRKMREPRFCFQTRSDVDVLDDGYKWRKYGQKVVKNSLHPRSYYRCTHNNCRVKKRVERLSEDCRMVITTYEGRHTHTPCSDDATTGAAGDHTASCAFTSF

The experiment addresses OsWRKY34 (Oryza sativa, UniProt Q0JBA9 1-250). As to the kind of experiment: protein-binding microarray (RPBM); PBS, 2% BSA, 51.3 ng/ul salmon testes DNA, 50 uM zinc acetate, 200 nM TF, 25 C, 1 h; high values mean tight binding. The conditions noted are these: protein: recombinant; tags: N-terminal polyhistidine and DsRed monomer fusion (pET32a); label: CyDye5-dUTP incorporated in the synthesized complementary strand; 3' TTTTT single-stranded linker to array surface; dsDNA, one strand shown. In a few lines:
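An Axon 4000B scanner gave the binding signal as per-feature fluorescence intensity in arbitrary units. This followed washing of a custom Agilent array that had been incubated for 1 h at 25 °C with 200 nM protein in PBS, 2% BSA, salmon testes DNA and 50 µM zinc acetate. The proteins were transcription factors fused at the N-terminus to polyhistidine and DsRed, expressed in E. coli BL21-CodonPlus and purified on Ni–NTA.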
On to “TTCCCCTTGCTCTTGCATTTGCTGCCGCTCTTCGCCTCTTCGGAGTCACCTAGTGCAG”, for which the binding signal is 9270 fluorescence intensity (a.u.). The figure for “GTGCTAAAAAGTCAACGGTGTCAAATATTTAGAAATGAAGCGGAGTCACCTAGTGCAG” is 21200 fluorescence intensity (a.u.); for “ATGGTGGGCTGTGGGTGCATGGTTTTGCTGGTCGCACCCACGGAGTCACCTAGTGCAG” it is 11100 fluorescence intensity (a.u.); for “AGTTTTGCACTGTTTATGTCTCACGTTTGACCGTTCGTTTCGGAGTCACCTAGTGCAG” it is 11400 fluorescence intensity (a.u.). The result for “CTCGCGCGTGCCCGCCTCTGCTGTTCTTTCTCTCGCCCTCCGGAGTCACCTAGTGCAG” reads 11400 fluorescence intensity (a.u.); that for “ATGTCCCTAATTACTGCGTTTTCCATTTTGCTGTTTTTTACGGAGTCACCTAGTGCAG”, 16500 fluorescence intensity (a.u.).

On to “CTTTTCTTTTCAATTTTTTGAGCGTTGACCATACTTAAATCGGAGTCACCTAGTGCAG”, for which the binding signal was 14800 fluorescence intensity (a.u.). The figure for “TTCTTTTGCCGTGCTCCCAGATTCTCCGGTCGCCACGACTCGGAGTCACCTAGTGCAG” is 8590 fluorescence intensity (a.u.); for “ACCTCTTATTTGACTTTTTCACTATTTTGAAATACGAAAACGGAGTCACCTAGTGCAG” it is 9360 fluorescence intensity (a.u.); for “GCGGGCGGCAGCGCGGTGGGGCGGTGGCGGTGGTGGCGGCCGGAGTCACCTAGTGCAG” it is 9980 fluorescence intensity (a.u.). The result for “TGGTTTGGTTACTGGTTTAGTGCTTGAATTAATGTGGCACCGGAGTCACCTAGTGCAG” reads 18400 fluorescence intensity (a.u.); that for “TACGTTTCAGTTGTGCTTGTTCGGACCTTTCGATTTCTTTCGGAGTCACCTAGTGCAG”, 13900 fluorescence intensity (a.u.). “AAGCCAACCCAACCCGCACCTTCTCGCTGCTTCTACTACTCGGAGTCACCTAGTGCAG”: the binding signal was 13100 fluorescence intensity (a.u.). The figure for “GTCTCGTGGCACCTCAATTTATTAATCACTACCCCTATACCGGAGTCACCTAGTGCAG” is 8710 fluorescence intensity (a.u.).

“GTTTATTTGGGTTCTCTTATGTGTTGGTGTGTCGATGACCCGGAGTCACCTAGTGCAG”: the binding signal was 8940 fluorescence intensity (a.u.). For “GAGACTAATTCCGACCTTGACCAAACCAAACCCTACCAAACGGAGTCACCTAGTGCAG”, the binding signal is 9200 fluorescence intensity (a.u.). As for “CTTTTCTCCTTCGGCTATAGTGTCACTGTCCTCGCCTTCTCGGAGTCACCTAGTGCAG”, the binding signal is 15700 fluorescence intensity (a.u.). Turning to “GGTAAAATATGTGCTAAAAAGTCAACGGTGTCAAACATTTCGGAGTCACCTAGTGCAG”, the binding signal is 14400 fluorescence intensity (a.u.).

Regarding “ATGGGTTGGTAGAGGGGAGGGAACGCGCGACGGTGGCGAGCGGAGTCACCTAGTGCAG”, the binding signal was 8740 fluorescence intensity (a.u.). The figure for “TTCGAAATATTTGACACCGTTGACTTTTTAGCACATGTTTCGGAGTCACCTAGTGCAG” is 30000 fluorescence intensity (a.u.). Turning to “ACAGCTTAAAATTTCCTCCTCCGCCCAAAAACCCTCTCGACGGAGTCACCTAGTGCAG”, the binding signal is 24300 fluorescence intensity (a.u.). The result for “CACGCACCCTCTTTCCCGTGCTTCGTGTGCCCTTCGATCGCGGAGTCACCTAGTGCAG” reads 9430 fluorescence intensity (a.u.).

Consider “GTGTATGATGCCGTTGACTTTTTATCCAACGTTTGACCATCGGAGTCACCTAGTGCAG”, for which the binding signal is 38800 fluorescence intensity (a.u.). Turning to “GGATACTGCACAGCCCTTGATCACAATACAGTGCATTTCTCGGAGTCACCTAGTGCAG”, the binding signal was 9450 fluorescence intensity (a.u.). For “CGAGTGACGAGGTCTTGGGTTGGGGTAGGGGTGGGATGAGCGGAGTCACCTAGTGCAG”, the binding signal is 19900 fluorescence intensity (a.u.).

“GTTAGTGTGTGGTTTGTTGCGTGCAGTCAGGTGCACTCGGCGGAGTCACCTAGTGCAG”: the binding signal is 11000 fluorescence intensity (a.u.).

For “TTCTCTCTCTATCTCTCATTTATATATTTAATATATTTGTCGGAGTCACCTAGTGCAG”, the binding signal was 9250 fluorescence intensity (a.u.). Regarding “GTAGCCGCTTCCTGCCTTCCTTCCCCTTGCTCTTGCATTTCGGAGTCACCTAGTGCAG”, the binding signal was 8340 fluorescence intensity (a.u.). The figure for “TTTTTTTCTCCTCATTATTCTTCTTTTCTTTCTCTATATTCGGAGTCACCTAGTGCAG” is 9180 fluorescence intensity (a.u.); for “TATAGATAGATACTACCAGGGTTTCCAAACTGTTTTTTTGCGGAGTCACCTAGTGCAG” it is 23300 fluorescence intensity (a.u.). As to “GAATTATTAGGGAGAAAGGAGTTGCAGGGTGGGGATTGTTCGGAGTCACCTAGTGCAG”, the binding signal is 8330 fluorescence intensity (a.u.). The result for “CTGCCACGTCACATTTGCCGCCCTCTGGGAGGGCGATTTTCGGAGTCACCTAGTGCAG” reads 8580 fluorescence intensity (a.u.); that for “ATTTCCCGTCCTTGTCCTAAATGAGTACTAATTTTGATTTCGGAGTCACCTAGTGCAG”, 10400 fluorescence intensity (a.u.); that for “ACTCACAGAAAGCGTCGGGGCGGGTCTGGGAGGGCTTGCGCGGAGTCACCTAGTGCAG”, 9140 fluorescence intensity (a.u.). The figure for “GCGGCAGGTTTCGGCGGCGGGGCGGGCGGCAGGTGTCGGCCGGAGTCACCTAGTGCAG” is 20000 fluorescence intensity (a.u.).

Turning to “TATATATTGTTTTTTTTTACGTTGTTGGTTCCGGATGTGACGGAGTCACCTAGTGCAG”, the binding signal was 9930 fluorescence intensity (a.u.). The result for “TTAAAAAAAAGTCAACGATGATAAATATTTAGAGAGTGAGCGGAGTCACCTAGTGCAG” reads 13100 fluorescence intensity (a.u.). Take “GAGGTGGTGGAGCGAGGTGGAAGAGGGCGCGGGTGGCGGGCGGAGTCACCTAGTGCAG”: the binding signal was 9480 fluorescence intensity (a.u.). The result for “TACTCCGTACAAATTTTCTTCTGGATCCCACCTCTGCTCTCGGAGTCACCTAGTGCAG” reads 9050 fluorescence intensity (a.u.). The result for “GGATCTCGTTTGTCTGGTTTTCGTAAGTTGAGGGACGGGTCGGAGTCACCTAGTGCAG” reads 8380 fluorescence intensity (a.u.); that for “ATGGTGGTTCTAATTCTGTTGGTTGACTGCTCTCTGAAATCGGAGTCACCTAGTGCAG”, 13300 fluorescence intensity (a.u.); that for “AACTAACTGGCACGCCCTCATATCACCAACCTTTGGACCTCGGAGTCACCTAGTGCAG”, 8560 fluorescence intensity (a.u.). On to “AAAATTCTTGGTCTTCTTGGTCTCGGTTAGTTCGGTTCGACGGAGTCACCTAGTGCAG”, for which the binding signal was 8110 fluorescence intensity (a.u.). The figure for “TCTGTTATATTTACTATCCATACTATACGTGTAAATTTTACGGAGTCACCTAGTGCAG” is 10200 fluorescence intensity (a.u.). As for “CGCTTTCCTCTCCGGCAACGACCTCGCAGCTGTGGCCACCCGGAGTCACCTAGTGCAG”, the binding signal is 18600 fluorescence intensity (a.u.).
